{"source": "PubChem BioAssay AID1239", "about": "(SRMLSC, 2008)", "note": "The campaign covered roughly 190,000 compounds. About 3,100 (1.6%) were called active. This is one part of a sample in which actives are shown more often than they occur. A number with no mark means an inactive call. Rule as the data show it: active = fold change above about 3.3; inconclusive = no clear call, values can overlap the other calls; inactive = below that.", "data": [{"assay": "NF-kB upregulation, human neuronal cells – cell-based, HTS, primary screen (AID 1239)", "settings": "NF-kB reporter expression, at 12.5 µM, active compounds read high", "values": [{"smiles": "Cc1ccnc(NC(=O)c2ccc(NC(=O)c3ccco3)cc2)c1", "fold change": 1.64}, {"smiles": "CC(=O)c1ccc(N=C2SCCCN2C(=O)C2CCCCC2)cc1", "fold change": 1.75}, {"smiles": "CCOc1ccc2nc(C(=O)N3CCCC(C)C3)sc2c1", "note": "(configuration not stated)", "fold change": "8.66 (active)"}, {"smiles": "Cc1ccc(C(=O)NNC(=O)c2cccs2)cc1", "fold change": 1.67}, {"smiles": "COCCNc1nc2nonc2nc1N1CCCC1c1nccs1", "note": "(configuration not stated)", "fold change": 1.05}, {"smiles": "O=C(Nc1nc2ccc(S(=O)(=O)N3CCCC3)cc2s1)C1CCCO1", "note": "(configuration not stated)", "fold change": 0.92}, {"smiles": "O=C(OCC(=O)c1cccs1)c1ccc([N+](=O)[O-])o1", "fold change": 0.88}, {"smiles": "O=C(O)Cc1sc(-c2ccccc2)nc1-c1cccs1", "fold change": 1.28}, {"smiles": "COc1ccc(N2C(=O)C(Cc3ccccc3)NC2=S)cc1", "note": "(configuration not stated)", "fold change": 1.19}, {"smiles": "COc1ccc(CN2CN(C3CCCC3)CSC2=S)cc1", "fold change": 1.11}, {"smiles": "O=C(Nc1ccc(-c2nnc(-c3ccccc3)o2)cc1)C1CCCO1", "note": "(configuration not stated)", "fold change": "4.06 (active)"}, {"smiles": "CCCC(=O)Nc1ccc(C(=O)N/N=C/c2ccc[nH]2)cc1", "fold change": "6.81 (active)"}, {"smiles": "COCc1nnc(NC(=O)c2ccc3c(c2)OCO3)s1", "fold change": 2.07}, {"smiles": "Cn1nc(C(F)(F)F)c2cc(C(=O)N3CCOCC3)sc21", "fold change": 0.92}, {"smiles": "NC(=O)N1CCc2ccccc21", "fold change": 1.08}, {"smiles": "C=CCn1cc(-c2cccc(C(F)(F)F)c2)cc(C#N)c1=O", "fold change": 1.06}, {"smiles": "CCNc1nc(-c2cc3ccccc3o2)cs1", "fold change": 1.19}, {"smiles": "COc1ccccc1N1CC(O)=C(c2nc3ccccc3s2)C1=N", "fold change": 0.59}, {"smiles": "O=C(Nc1ccccc1)c1ccccc1NC(=O)C(F)(F)F", "fold change": 0.9}, {"smiles": "CCS(=O)(=O)Nc1ccc(C2=NN(C(C)=O)C(c3cccs3)C2)cc1", "note": "(configuration not stated)", "fold change": 1.16}, {"smiles": "COC(=O)c1sccc1NC(=O)c1csc2c1CCCC2", "fold change": 1.41}, {"smiles": "C/C(=C\\C(=O)c1ccc(Br)cc1)N1CCCCC1", "fold change": 1.06}, {"smiles": "Cc1ccc(N=Cc2c(O)n(-c3nccs3)c(=O)c3ccccc23)c(C)c1", "fold change": 1.01}, {"smiles": "CCN(CC)c1ccc2oc(=O)c(C)nc2c1", "fold change": 0.65}, {"smiles": "Nc1ccc(-c2nnc(-c3ccc(-c4ccccc4)cc3)o2)cc1", "fold change": 1.31}, {"smiles": "COc1ccc(C2=Nc3cc(C)ccc3OC2)cc1", "fold change": "6.75 (active)"}, {"smiles": "COc1ccc(CN2CCCC(CNC(=O)c3ccc(F)cc3)C2)cc1OC", "note": "(configuration not stated)", "fold change": 1.13}, {"smiles": "CN1CCN(Cc2nc3c(c(=O)n(C)c(=O)n3C)n2Cc2cccc3ccccc23)CC1", "fold change": "3.6 (active)"}, {"smiles": "COc1ccc(-c2csc(Nc3ccc(O)cc3)n2)cc1", "fold change": "8.49 (active)"}, {"smiles": "Cc1ccc(S(=O)(=O)N(CC(=O)NN=C2CCN(C)CC2)c2ccc(F)cc2)cc1", "fold change": 0.83}, {"smiles": "COc1cc(NC(=S)N2CCCC(C)C2)cc(OC)c1OC", "note": "(configuration not stated)", "fold change": 1.11}, {"smiles": "N/C(=N\\OC(=O)CCC1CCCCC1)c1ccccn1", "fold change": "4.01 (active)"}, {"smiles": "COc1ccc(C)cc1NC(=O)CSc1ccc(Cl)cc1", "fold change": 1.29}, {"smiles": "O=C1c2ccccc2C(=O)N1CCC(O)C[N+](=O)[O-]", "note": "(configuration not stated)", "fold change": 0.98}, {"smiles": "C=CCn1c(-c2sc(-c3ccccc3)nc2C)n[nH]c1=S", "fold change": 1.29}, {"smiles": "COc1ccc(NC(=O)CSc2nc(C)cs2)cc1", "fold change": 1.38}, {"smiles": "CCN1CCN(c2ccc([N+](=O)[O-])cc2C(=O)c2ccc(Cl)cc2)CC1", "fold change": 1.37}, {"smiles": "CCc1ccc2oc(-c3ccc(N)cc3)nc2c1", "fold change": "5.55 (active)"}, {"smiles": "CCn1c(SCc2ccc(C)cc2)nnc1-c1nn(-c2ccccc2)ccc1=O", "fold change": 1.19}, {"smiles": "C=CCn1nc(-c2ccccc2)c2c(C)onc2c1=O", "fold change": 1.1}, {"smiles": "C=CCNC(=O)CC12CC3CC(C1)CC(CC(=O)NCC=C)(C3)C2", "fold change": 1.38}, {"smiles": "O=C(OCc1ccc(Br)cc1)c1cccc(-c2nnc(-c3ccccc3)o2)c1", "fold change": 1.7}, {"smiles": "Cn1cc(Cl)c(C(=O)NNC(=S)Nc2cccc(Cl)c2)n1", "fold change": 1.46}, {"smiles": "Fc1ccccc1/C=C1\\CCCC2=C1Nc1ncnn1C2c1ccccc1F", "note": "(configuration not stated)", "fold change": "4.05 (active)"}, {"smiles": "CC1(C)CC(=O)CC2(C1)NCC(c1ccccc1Cl)c1c2[nH]c2ccccc12", "note": "(configuration not stated)", "fold change": 0.75}, {"smiles": "Cc1ccc(C(=O)NCCNC(=O)c2ccccc2)cc1", "fold change": 1.15}, {"smiles": "Cc1ccc(S(=O)(=O)/N=C(\\N)c2ccc(F)cc2)cc1", "fold change": 1.11}, {"smiles": "Cc1ccccc1N1C(=O)C(Oc2ccc(Cl)cc2)C1CNCC1CCCO1", "note": "(configuration not stated)", "fold change": 1.25}, {"smiles": "Cc1cc(C)c2nc(NC(=O)C3CCCO3)sc2c1", "note": "(configuration not stated)", "fold change": "6.22 (active)"}, {"smiles": "CC1(C)CC(=O)C(C2c3ccccc3S(=O)(=O)c3ccccc32)C(=O)C1", "fold change": 1.19}, {"smiles": "COc1ccc(C(=O)/C=C/Nc2ccccn2)cc1", "fold change": 2.22}, {"smiles": "OCCNc1nc2ccccc2[nH]1", "fold change": 1.02}, {"smiles": "Cc1ccc(N(NC(=O)C(C)(C)O)C(=O)c2ccccc2)cc1C", "fold change": 1.37}, {"smiles": "CC(C)C(=O)Nc1c(C(=O)c2ccc(F)cc2)oc2ccccc12", "fold change": 0.89}, {"smiles": "O=C(COC(=O)C1CCCCC1)Nc1ccc([N+](=O)[O-])cc1", "fold change": "6.28 (active)"}, {"smiles": "NC(N)=N/N=C/c1ccc(Cl)c([N+](=O)[O-])c1", "fold change": 1.03}, {"smiles": "CNC(=S)Nc1ccc([N+](=O)[O-])cc1", "fold change": 1.13}, {"smiles": "CC(=O)Nc1ccc(/C=N/NC(=O)c2cccs2)cc1", "fold change": "3.48 (active)"}, {"smiles": "CC(C)(C)C1CCC(C(=O)Nc2cccnc2)CC1", "note": "(configuration not stated)", "fold change": 0.97}, {"smiles": "O=C(Cc1cccc2ccccc12)NCCC1=CCCCC1", "fold change": 1.12}, {"smiles": "NC(=O)c1ccc(N2CCOCC2)nc1", "fold change": 0.96}, {"smiles": "COc1cc(/C=N/O)ccc1OCc1ccc([N+](=O)[O-])cc1", "fold change": "6.35 (active)"}, {"smiles": "COc1cc(SC)ccc1C(=O)Nc1nc(C)cs1", "fold change": 0.52}, {"smiles": "COc1cc(C(=O)OCc2ccc([N+](=O)[O-])cc2)cc(OC)c1OC", "fold change": 1.05}, {"smiles": "O=c1[nH]c2cccnc2n(CCNc2ncc(C(F)(F)F)cc2Cl)c1=O", "fold change": 1.12}, {"smiles": "Cc1ccc(Cn2ccc(NC(=O)c3cc(C(C)C)on3)n2)cc1", "fold change": 1.16}, {"smiles": "COCCOC(=O)C1=C(C)NC(=O)CC1c1cc2c(cc1Br)OCO2", "note": "(configuration not stated)", "fold change": 0.99}]}]}
